This is a sample that favours compounds with a hit; in the whole collection about 3.2% have one here.
Tau fluor cs = Counterscreen qHTS for Inhibitors of Tau Fibril Formation, Fluorescence Polarization | tau K18 P301L Alexa594 fluorescence, heparin fibrillization | Potency, µM (series often up to 57.7 µM) | 0.93% of 280,000 active; note: nearly all actives have a fitted effect of over 55% in size
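Human K18 P301L tau (15 uM unlabeled plus 0.24 uM Alexa 594-labeled, final) in 100 mM sodium acetate pH 7 was mixed with compound and 20 uM heparin and incubated 6 hr at 37 C.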
Tau ThT inhib = qHTS for Inhibitors of Tau Fibril Formation, Thioflavin T Binding; Microtubule-associated protein tau (Homo sapiens), P10636; Potency, µM (doses to about 57.4 µM), hits mostly inhibitors; recombinant tau K18 P301L (four-repeat tau fragment), heparin-induced fibrillization, ThT fluorescence; AID 1460, 2008; 2.1% of 270,000 active; note: nearly all actives have a fitted effect of over 55% in size
Target sequence (P10636 561-689 P618L limits assumed): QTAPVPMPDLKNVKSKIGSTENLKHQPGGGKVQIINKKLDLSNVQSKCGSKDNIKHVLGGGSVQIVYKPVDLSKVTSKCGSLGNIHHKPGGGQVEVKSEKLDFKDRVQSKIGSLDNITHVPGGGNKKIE
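Heparin-induced fibrillization of the P301L-mutant K18 repeat-domain fragment of human tau was followed by ThT binding in quantitative high-throughput format.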
Tau FP inhib = qHTS for Inhibitors of Tau Fibril Formation, Fluorescence Polarization. Potency, µM (top dose mostly 57.7 µM), most hits filed as inhibitors. K18 P301L tau heparin fibrillization, Alexa594 FP, 6 h. 0.39% of 280,000 active. AID 1468, 2008. Microtubule-associated protein tau (Homo sapiens), P10636; note: nearly all actives have a fitted effect of over 55% in size
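Compound effects on tau fibrillization are measured by Alexa 594 fluorescence polarization (ex 555, em 632 nm). K18 P301L tau is used at 15 uM with 0.24 uM labeled tracer, and 20 uM heparin induces aggregation over 6 hr at 37 C.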
TR SRC2 fluor cs = Total Fluorescence Counterscreen for Inhibitors of the Interaction of Thyroid Hormone Receptor and Steroid Receptor Coregulator 2. TRb/SRC2 Texas Red total fluorescence interference. Potency, µM (titrated, usually from 106 µM). 0.29% of 280,000 active. AID 1479, 2009; active = well fitted curve in either direction with a large enough effect; inconclusive = small, poorly fitted or top-dose-only effect
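Human TRb ligand-binding domain at 0.6 uM with 20 nM Texas Red SRC2 peptide in Tris buffer containing 1 uM T3 and 5% DMSO, incubated with compound 5 h at ambient temperature. Total fluorescence (555/632 nm) calculated as parallel + 2 × perpendicular.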
RGS12 GoLoco inh = qHTS Assay for Inhibitors of RGS12 GoLoco Motif Activity (Red Fluorophore) | Guanine nucleotide-binding protein G(i) subunit alpha-1 (Homo sapiens), P63096 | Gai1:RGS12 GoLoco peptide FP, rhodamine, 10 min | Potency, µM (doses to about 61.6 µM), usual class: inhibitors | 0.44% of 230,000 active | AID 880, 2007; active = well fitted inhibition curve with a large enough effect, not every such curve was filed as active; inactive = no such curve, though single readings can be large or run the other way; note: nearly all actives have a fitted effect of over 30% in size
Target sequence (P63096 whole entry, looked up): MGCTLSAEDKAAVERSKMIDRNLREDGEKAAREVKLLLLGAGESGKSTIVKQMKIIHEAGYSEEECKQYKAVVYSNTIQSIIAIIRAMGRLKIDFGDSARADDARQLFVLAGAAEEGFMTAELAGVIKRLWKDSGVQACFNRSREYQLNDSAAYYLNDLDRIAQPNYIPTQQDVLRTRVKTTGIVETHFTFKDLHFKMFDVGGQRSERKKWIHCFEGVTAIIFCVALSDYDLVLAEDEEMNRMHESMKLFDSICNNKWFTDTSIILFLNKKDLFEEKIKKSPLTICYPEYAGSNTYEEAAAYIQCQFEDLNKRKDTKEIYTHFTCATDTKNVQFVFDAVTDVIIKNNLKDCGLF
TRb-SRC2 inh = qHTS for Inhibitors of the Interaction of Thyroid Hormone Receptor and Steroid Receptor Coregulator 2. Thyroid hormone receptor beta (Homo sapiens), P10828. TRbeta-SRC2 peptide binding, fluorescence polarization; receptor liganded with 1 µM T3. Potency, µM (titrated, usually from 106 µM), most hits filed as inhibitors. 0.065% of 280,000 active. AID 1469, 2008; note: nearly all actives have a fitted effect of over 50% in size
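A fluorescence polarization screen tested compounds at multiple concentrations against complex formation between 0.6 uM TRb ligand-binding domain and 20 nM Texas Red SRC2 peptide, with 1 uM T3 present; readout after 5 hr.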
Numbers stand for hits; [ ] = dose if it differs, or a comment. Unless noted, calls come from the whole dose curve; as a rule, active = well fitted curve in the direction sought with a large enough effect; inconclusive = small, poorly fitted or top-dose-only effect, or another doubt; inactive = no such curve, though single readings can be large; an effect the other way counts as inactive or inconclusive.

CC(=O)NC/C(C)=N\Nc1ccc([N+](=O)[O-])cc1 was read as Tau fluor cs inactive, Tau ThT inhib 15.8µM, Tau FP inhib inactive, TR SRC2 fluor cs inactive, RGS12 GoLoco inh inactive and TRb-SRC2 inh inactive.
For Nc1ccc(S(=O)(=O)O)cc1 the results were TR SRC2 fluor cs inactive, RGS12 GoLoco inh inactive and TRb-SRC2 inh inactive.
For CN(C)c1ccc(N=Nc2ccccc2C(=O)OCC(=O)N(C)c2ccccc2)cc1 the results were Tau fluor cs inactive, Tau ThT inhib 1.6µM, Tau FP inhib inconclusive, TR SRC2 fluor cs inactive, RGS12 GoLoco inh inactive and TRb-SRC2 inh inactive.
Cc1noc(C)c1-c1nc(Nc2ccncc2)c2ccccc2n1 was read as Tau fluor cs inactive, Tau ThT inhib inactive, Tau FP inhib inconclusive, TR SRC2 fluor cs inactive, RGS12 GoLoco inh inactive and TRb-SRC2 inh inactive.
`CCOc1cccc(CNc2ccc(O)cc2)c1OCc1ccc(Cl)cc1Cl` gave Tau fluor cs inconclusive, Tau ThT inhib 28µM, Tau FP inhib 28µM, TR SRC2 fluor cs inactive, RGS12 GoLoco inh inactive and TRb-SRC2 inh 25µM.
Screening Cc1ccc(S(=O)(=O)/N=C2/C=C(Sc3ncn[nH]3)C(=O)c3ccccc32)c(C)c1 returned Tau fluor cs inconclusive, Tau ThT inhib 10µM, Tau FP inhib 28.2µM, TR SRC2 fluor cs inactive, RGS12 GoLoco inh inactive and TRb-SRC2 inh 28.2µM.
`Cc1noc(C)c1-c1nc(Nc2ccc(F)cc2)c2ccccc2n1` gave RGS12 GoLoco inh 10µM.
For COCOc1ccc(Br)cc1C(=O)[C@H]1O[C@H]1c1cccc(OC)c1 the results were Tau fluor cs inactive[11.6 µM], Tau ThT inhib inactive[11.5 µM], Tau FP inhib inactive[11.6 µM], TR SRC2 fluor cs inactive[11.2 µM] and TRb-SRC2 inh inactive[11.2 µM].
`Cc1c(Br)c(=O)oc2c(Br)c(O)c(O)cc12` gave Tau fluor cs inconclusive, Tau ThT inhib 13µM, Tau FP inhib inconclusive, TR SRC2 fluor cs inactive, RGS12 GoLoco inh inactive and TRb-SRC2 inh inactive.
Screening C[n+]1cccc(C2C(C#N)=C(N)Oc3c2ccc2ccccc32)c1 (stereo unspecified) returned Tau fluor cs inactive, Tau ThT inhib inconclusive, Tau FP inhib inactive, TR SRC2 fluor cs inactive, RGS12 GoLoco inh inactive and TRb-SRC2 inh inactive.
CCOc1ccc(CNC(=O)c2cnc3sc(N4CCOCC4)nn3c2=O)cc1OC was read as Tau fluor cs inactive, Tau ThT inhib inactive, Tau FP inhib inactive, TR SRC2 fluor cs 1995µM[quencher] and TRb-SRC2 inh inconclusive.
`C[n+]1c(/C=C/c2ccc3c(c2)OCO3)ccc2ccccc21` gave Tau fluor cs inactive, Tau ThT inhib inconclusive, Tau FP inhib inactive, TR SRC2 fluor cs inactive, RGS12 GoLoco inh inactive and TRb-SRC2 inh inactive.
Cc1cc(C)c2c(=O)n(CC(=O)NCCCN3CCN(c4ccccc4F)CC3)sc2n1 was read as Tau fluor cs inactive, Tau ThT inhib 14µM, Tau FP inhib inconclusive, TR SRC2 fluor cs inactive, RGS12 GoLoco inh 20µM and TRb-SRC2 inh inactive.
`COC(=O)NC(/C(C(=O)OC)=C(\C)NCc1ccccc1)c1ccc2ccccc2c1` (stereo unspecified) gave Tau fluor cs inactive[11.6 µM], Tau ThT inhib inconclusive, Tau FP inhib inactive[11.6 µM], TR SRC2 fluor cs inactive[11.2 µM] and TRb-SRC2 inh inactive[11.2 µM].
`COc1cc(CN(C(=S)NCC(=O)NC2CC2)C2CCCC2)cc(OC)c1OC` gave Tau fluor cs inactive, Tau ThT inhib inactive, Tau FP inhib inactive, TR SRC2 fluor cs 0.089µM[quencher], RGS12 GoLoco inh inactive and TRb-SRC2 inh inconclusive.
For O=C1CCCC2=C1C1(O)C(=O)c3ccccc3C1(O)O2 (stereo unspecified) the results were Tau fluor cs inactive, Tau ThT inhib 3.55µM, Tau FP inhib inconclusive, TR SRC2 fluor cs inactive, RGS12 GoLoco inh inactive and TRb-SRC2 inh inactive.
CC(C)(C)Nc1oc(-c2ccccc2)nc1-c1ccccc1F was read as Tau fluor cs inactive, Tau ThT inhib inactive, Tau FP inhib inconclusive, TR SRC2 fluor cs inactive, RGS12 GoLoco inh inactive and TRb-SRC2 inh inactive.
`COc1cc(/C=C/C(=O)N2CCCCC2=O)cc(OC)c1OC` gave Tau fluor cs inactive, Tau ThT inhib 11µM, Tau FP inhib inconclusive, TR SRC2 fluor cs inactive, RGS12 GoLoco inh inactive and TRb-SRC2 inh inactive.
Screening COc1ccc(OC2C=CC(C#Cc3ccc(C(C)(C)C)cc3)OC2CO)cc1 (stereo unspecified) returned Tau fluor cs inactive[11.6 µM], Tau ThT inhib inconclusive, Tau FP inhib inactive[11.6 µM], TR SRC2 fluor cs inactive[11.2 µM] and TRb-SRC2 inh inactive[11.2 µM].
For C[C@@H](CCc1ccc(O)cc1)NCCc1ccc(O)c(O)c1 the results were Tau fluor cs inactive, Tau ThT inhib inactive, Tau FP inhib inactive, TR SRC2 fluor cs inactive, RGS12 GoLoco inh inactive and TRb-SRC2 inh inactive.
`CN1/C(=C\C=C2/SC(=S)NC2=O)C(C)(C)c2ccccc21` gave Tau fluor cs inconclusive, Tau ThT inhib 3.5µM, Tau FP inhib inactive, TR SRC2 fluor cs inconclusive, RGS12 GoLoco inh inactive and TRb-SRC2 inh inconclusive.
`Cc1c(Br)c(=O)oc2c(Br)c(O)ccc12` gave Tau fluor cs inactive, Tau ThT inhib inactive, Tau FP inhib inactive, TR SRC2 fluor cs inactive, RGS12 GoLoco inh inactive and TRb-SRC2 inh inactive.
Screening S=C(S)NCCNC(=S)S returned TR SRC2 fluor cs inconclusive and TRb-SRC2 inh inactive.
Screening COc1ccc(/C=C2/SC(c3ccc(C)cc3)=NC2=O)cc1OC returned Tau fluor cs inconclusive, Tau ThT inhib 14µM, Tau FP inhib inconclusive, TR SRC2 fluor cs inactive, RGS12 GoLoco inh inactive and TRb-SRC2 inh inactive.
`N#C/C(=N/Nc1ccc(S(=O)(=O)N2CCOCC2)cc1)C(N)=O` gave Tau fluor cs inactive, Tau ThT inhib inactive, Tau FP inhib inactive, TR SRC2 fluor cs inactive, RGS12 GoLoco inh inactive and TRb-SRC2 inh inactive.
`COc1ccc(NC(=O)c2cc3cccc(OC)c3oc2=Nc2ccc(C(=O)O)cc2)cc1OC` gave Tau fluor cs inconclusive, Tau ThT inhib 14µM, Tau FP inhib inconclusive, TR SRC2 fluor cs inactive, RGS12 GoLoco inh inactive and TRb-SRC2 inh inactive.
For CCOc1c(OC(C)=O)ccc(/C=C/c2ccc3cccc(OC(C)=O)c3n2)c1[N+](=O)[O-] the results were Tau fluor cs 8.9µM[quencher], Tau ThT inhib 6.3µM, Tau FP inhib inconclusive, TR SRC2 fluor cs inactive, RGS12 GoLoco inh inactive and TRb-SRC2 inh inactive.

Bioassay records (PubChem)
